Source: the supplement of paper PMC11219838
Unmarked numbers belong to inactive results.

Test system: Meloidogyne hapla J2
Experiment: proportion of mobile M. hapla J2 relative to DMSO control (fraction of DMSO control); higher = more viable, less nematicidal, active = 0.7 or less
Settings: 60 µM; 5 days; temperature: 20 °C
Description: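 DODA library (846 commercial 1,3,4- and 1,2,4-oxadiazole compounds plus commercial nematicide controls) screened at a single dose of 60 µM (0.6% DMSO) in 96-well plates, two biological replicates. Read-outs: C. elegans N2 L1 survival/reproduction score at day 6, 20 °C (0: 0-10 worms, 1: 11-20, 2: 21-50, 3: >50, 4: overgrown/starved). C. elegans daf-2 dauer, D. dipsaci and M. hapla J2 mobility at day 5, 20 °C, and P. penetrans mobility at day 5, 20 °C, each relative to DMSO controls. M. hapla egg hatching at day 12, 25 °C, relative to the mean of 8 DMSO wells on the same plate.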

| Compound | proportion of mobile M. hapla J2 |
| --- | --- |
| Cn1c(SCc2ccc(Cl)cc2)nnc1-c1ccco1 | 1.05 |
| COc1ccc(-c2noc(COc3ccccc3C)n2)cc1 | 1.03 |
| COc1ccc(-c2nnc(SCC(=O)c3ccc(C)o3)o2)cc1 | 1 |
| O=C(Nc1ccc(-c2noc(COc3ccccc3Cl)n2)cc1)c1ccccn1 | 1.02 |
| Cc1ccc(SCc2nc(-c3cccnc3)no2)cc1 | 1.1 |
| Cc1ccc(C)c(OCc2nc(-c3cccnc3)no2)c1 | 1.04 |
| CC(=O)Nc1ccc(C(=O)CSc2nnc(-c3cccc(Br)c3)o2)cc1 | 1.01 |
| COc1ccc(-c2nnc(SCC(=O)OCc3ccccc3)o2)cc1 | 0.953 |
| COc1ccc(-c2nc(-c3ccccc3Cl)no2)cc1 | 0.964 |
| COc1ccc(-c2noc(COc3ccc(F)cc3)n2)cc1 | 0.891 |
| NC(=O)COc1ccccc1-c1nc(-c2ccccc2Cl)no1 | 0.851 |
| CCOc1cc(-c2nc(-c3ccccc3OC)no2)cc(OCC)c1OCC | 0.978 |
| Clc1ccccc1OCc1nc(-c2ccc(Br)cc2)no1 | 1.02 |
| COc1ccccc1-c1noc(-c2ccccc2C)n1 | 0.962 |
| Brc1ccc(-c2nc(-c3ccccc3)no2)cc1 | 1 |
| Cc1ccc(-c2noc(-c3ccccc3C(=O)N3CCC(C)CC3)n2)cc1 | 0.999 |
| COc1ccc(Cl)cc1-c1noc(COc2ccccc2C)n1 | 0.977 |
| Cc1ccc(OCc2nc(-c3ccc(Cl)cc3)no2)cc1 | 0.901 |
| Cc1ccccc1-c1noc(-c2ccccc2C(=O)NCc2ccccc2)n1 | 0.874 |
| O=C(CSc1nnc(-c2ccccc2Cl)o1)NCc1ccco1 | 0.961 |

| Compound | proportion of mobile M. hapla J2 |
| --- | --- |
| O=C(Nc1ccccc1-c1nc(-c2ccncc2)no1)c1ccc(Cl)cc1 | 0.909 |
| Clc1ccc(-c2nc(-c3ccncc3)no2)cc1Cl | 0.987 |
| CC(C)c1ccc(OCc2nc(-c3ccccn3)no2)cc1 | 1.01 |
| Clc1cccc(-c2nc(-c3ccncc3)no2)c1 | 0.634 (active) |
| COc1ccccc1-c1nnc(SCC(=O)Nc2ccc(Br)cn2)o1 | 0.908 |
| CCc1nc(-c2ccc(-c3ccccc3)nc2OC)no1 | 0.99 |
| CCOC(=O)c1sc(NC(=O)CSc2nnc(-c3ccc(Cl)cc3)o2)c(C#N)c1C | 0.929 |
| Cc1cccc(-c2noc(-c3ccccc3Br)n2)c1 | 0.99 |
| O=C(Nc1ccc(-c2noc(-c3ccc(F)cc3)n2)cc1)c1ccc(Br)o1 | 0.972 |
| COc1ccccc1-c1nc(-c2ccc(Cl)cc2)no1 | 0.934 |
| COc1ccc(-c2noc(COc3ccc(C)cc3Br)n2)cc1 | 1.01 |
| Cc1cc(Cl)ccc1OCc1nc(-c2cccnc2)no1 | 1 |
| Cc1cccc(NC(=O)CSc2nnc(-c3ccncc3)o2)c1C | 1.02 |
| COc1ccccc1-c1nc(-c2ccccc2Cl)no1 | 0.899 |
| COc1ccc(CC(=O)Nc2ccc(-c3noc(-c4ccccc4Br)n3)cc2)cc1 | 1.08 |
| CC(C)(C)c1ccc(OCc2nc(-c3ccccc3)no2)cc1 | 0.987 |
| O=C(CSc1nnc(-c2ccco2)o1)Nc1cc(Cl)ccc1Cl | 1.01 |
| Cc1cc(Cl)ccc1OCc1nc(-c2ccc(F)cc2)no1 | 0.859 |
| CCOC(=O)c1ccc(OCc2nc(-c3cccs3)no2)cc1 | 1.1 |
| CN(C)c1ccc(-c2nnc(SCc3ccccc3)o2)cc1 | 0.991 |
